Source: PubChem BioAssay
KCNQ2 pot = enhances the rat KCNQ2 potassium channel; CHO-K1 KCNQ2, FluxOR thallium flux fluorescence; hits give high values; O88943; B-score at 10 µM; 310,000 compounds, 0.54% hits;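 active means fluorescence ratio B-score at least 3 SD of library B-scores, with initial fluorescence B-score within 3 of them, cut at about 5.3 in these data; same plate scores as AID 2156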;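 further: B-score of peak minus minimum over baseline fluorescence ratio after K+ and Tl+ stimulus; positive B-score means potentiation of KCNQ2 with more thallium influx and brighter signal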
KCNQ2 block = KCNQ2 (rat) channel inhibition. B-score at 10 µM. 310,000 compounds, 1.1% hits. CHO-K1 KCNQ2, FluxOR thallium flux, 20 min; hits give low values. O88943;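 active means fluorescence ratio B-score at most minus 3 library SDs, with starting brightness B-score within 2 library SDs, cut at about -5.5 in these data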
KCNQ2 block conf = rat KCNQ2 channel inhibition, confirmatory screen; activity change, negative = inhibition, % at 10 µM; KCNQ2-expressing cells, thallium flux; hits give low values; 1,000 compounds, 57% hits; shares compounds with KCNQ2 block; AID 493025;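 further: 0% = vehicle wells and values are ratio percent relative to vehicle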
KCNQ1 spec = human KCNQ1 activity in KCNQ2 inhibitor specificity screen; shares compounds with KCNQ2 block; 1,000 compounds, 15% hits; activity change, negative = inhibition, % at 10 µM; KCNQ1-expressing cells, FluxOR thallium flux fluorescence; hits give low values;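 active means activity change at least 3 SD of negative controls below their mean in both duplicate wells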;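 further: CHO cells stably transfected with KCNQ1 and depolarized by potassium stimulus; peak minus minimum fluorescence over baseline after thallium addition; 0% = vehicle negative control and -100% = blank without thallium stimulus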
Target sequence (P51787 whole entry, looked up): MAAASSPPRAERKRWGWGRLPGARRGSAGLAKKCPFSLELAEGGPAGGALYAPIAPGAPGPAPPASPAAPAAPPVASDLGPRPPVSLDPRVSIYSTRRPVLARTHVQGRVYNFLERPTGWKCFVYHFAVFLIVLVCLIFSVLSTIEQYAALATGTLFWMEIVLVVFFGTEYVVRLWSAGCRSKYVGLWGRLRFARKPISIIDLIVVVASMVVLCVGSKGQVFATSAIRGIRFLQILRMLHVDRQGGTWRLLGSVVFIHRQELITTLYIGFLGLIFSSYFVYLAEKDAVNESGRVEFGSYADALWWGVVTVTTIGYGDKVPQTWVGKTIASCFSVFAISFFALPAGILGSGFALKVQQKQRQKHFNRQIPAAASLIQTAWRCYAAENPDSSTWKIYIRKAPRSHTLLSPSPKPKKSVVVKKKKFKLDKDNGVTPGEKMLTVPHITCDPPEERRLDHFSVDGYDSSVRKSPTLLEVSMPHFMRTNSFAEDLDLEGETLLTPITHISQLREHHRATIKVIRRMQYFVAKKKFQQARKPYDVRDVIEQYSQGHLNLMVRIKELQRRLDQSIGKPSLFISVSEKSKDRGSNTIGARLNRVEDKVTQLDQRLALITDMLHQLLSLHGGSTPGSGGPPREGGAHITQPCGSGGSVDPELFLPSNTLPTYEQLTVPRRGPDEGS
CHO parental ctr = activity in parental CHO cells lacking KCNQ2 | shares compounds with KCNQ2 block | 1,000 compounds, 14% hits | thallium flux counter-screen; hits give low values | activity change, % at 10 µM;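 further: 0% = vehicle negative controls with stimulus buffer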
KCNQ2 inh confirm = confirmation of rat KCNQ2 potassium channel inhibitors. shares compounds with KCNQ2 block. KCNQ2-expressing cells, automated patch clamp current. calls only at 10 µM. 550 compounds, 49% hits
Kir21 confirm = confirmation of mouse Kir2.1 potassium channel inhibitors | shares compounds with KCNQ2 pot | Kir2.1-expressing cells, FluxOR thallium flux fluorescence; hits give low values | 2,300 compounds, 41% hits | Tl flux remaining, % of negative control (hits give low values), % at 10 µM;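 active means Primary-screen hit whose thallium flux fell at least 3 control SD below untreated wells in both duplicates, with normal baseline fluorescence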;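 further: 0% = blank wells without stimulus and 100% = stimulated no-compound controls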
HEK293 Tl flux = alters thallium flux in parental HEK293 cells, Kir2.1 counter-screen; shares compounds with KCNQ2 pot; FluxOR thallium flux fluorescence; 0% = unstimulated blank wells; FluxOR signal as % of negative control (100 = no effect), % at 10 µM; 2,300 compounds, 19% hits;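 active means dye signal at least 3 control SD above or below untreated wells in both duplicates, raw fluorescence within 3, either direction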;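 further: percent is based on the flux ratio of peak minus minimum fluorescence over baseline F0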
CHO-K1 ctr = parental CHO-K1 activity in KCNQ2 potentiator counter-screen. shares compounds with KCNQ2 pot. parental CHO-K1 cells, FluxOR thallium flux fluorescence; zero = vehicle mean+3SD, 100% = vehicle-minus-blank window. activity increase over 3SD of controls, % at 10 µM. 1,200 compounds, 43% hits. AID 2282;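 active means signal rise of at least 3 SD above the untreated control mean, in both duplicate wells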;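 further: counter screen of KCNQ2 potentiator hits so any rise reflects channel-independent effects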
KCNQ1 sel pot = tests whether KCNQ2 potentiators also act on human KCNQ1 | shares compounds with KCNQ2 pot | 1,200 compounds, 28% hits | activation over 3SD threshold, % at 10 µM | CHO KCNQ1 stable, FluxOR thallium flux fluorescence; beyond 3SD, as % of vehicle-control signal;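 active means fluorescence ratio rise of at least 3 SD of vehicle wells above their mean, in both replicate wells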;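 further: 0% = vehicle mean plus 3 SD and 100% = vehicle minus unstimulated blank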
KCNQ2 pot confirm = confirmation of rat KCNQ2 potassium channel potentiators; shares compounds with KCNQ2 pot; CHO-KCNQ2 cells, FluxOR thallium flux fluorescence; potentiation, less the hit threshold, % at 10 µM; 1,200 compounds, 68% hits;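 active means fluorescence ratio rising 3 SD or more over the vehicle control mean in both replicates, plus primary screen hit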;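 further: peak minus minimum thallium fluorescence divided by baseline after K/Tl stimulus; 0% = vehicle mean plus 3 SD and 100% = vehicle minus unstimulated blank difference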
Kir2-1 sel = mouse Kir2.1 off-target activity of KCNQ2 potentiators | shares compounds with KCNQ2 pot | HEK293 Kir2.1, FluxOR thallium flux fluorescence | activity over 3SD threshold, % at 10 µM | 1,200 compounds, 2% hits;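 active means fluorescence ratio rise of at least 3 SD above the vehicle-control mean, seen in both replicates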;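 further: 0% = vehicle mean plus 3 SD and 100% = vehicle minus no-stimulus blank window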
KCNQ2 W236L pot = rat KCNQ2 W236L mutant potentiation by KCNQ2 potentiators; CHO KCNQ2-W236L, automated patch clamp current; 940 compounds, 10% hits; shares compounds with KCNQ2 pot; current increase over 3SD of negative controls (%), hits give high values, % at 25 µM;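 active means current increase at least 3 SD of the untreated controls above them in both duplicate recordings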
Numbers without * were called inactive; i = inactive; . = no result shown; + = active, no number. Only some compounds are listed: those with a hit (about 1.6% of all), similar ones and a draw of the others. Unless noted, how the calls were made is not given here.

SMILES | KCNQ2 pot | KCNQ2 block | Kir21 confirm | HEK293 Tl flux | others
NCCc1c(-c2ccccc2)n(-c2ccccc2)c2ccccc12 | -7 | -7* | 15%* | i | KCNQ2 block conf=i;KCNQ1 spec=i;CHO parental ctr=i
CC(=O)Nc1ccc(NC(=O)C(C)OC(=O)CCC2CCCC2)cc1 (stereo not given) | . | i | . | .
CCOc1ccc(NC(=O)C2CC3CCC2C3)cc1 (stereo not given) | 0.07 | i | . | .
Cc1cccc(C(=O)NNC(=O)c2ccccc2)c1 | 0.1 | i | . | .
Cc1cc2ccccc2nc1SCC(=O)NC1CCCCC1 | 11* | i | i | i | CHO-K1 ctr=-56;KCNQ1 sel pot=-18;KCNQ2 pot confirm=11*;Kir2-1 sel=-36;KCNQ2 W236L pot=i
O=C(Cc1cccc2ccccc12)NCCOc1ccccc1F | . | i | . | .
O=C(COC(=O)CCc1ccccc1)NC(c1ccccc1)c1ccccc1 | . | i | . | .
CC[n+]1c(/C=C/c2ccc(OC(C)=O)c(OC)c2)ccc2ccccc21 | . | i | . | .
O=C(/C=C/c1cccc(Br)c1)NC1CCN(Cc2ccccc2)CC1 | . | i | 39%* | i
CNc1nc(C)cc(C)c1S(=O)(=O)c1ccc(C)cc1 | . | i | i | i
O=[N+]([O-])c1ccc(NC(=S)NCc2ccncc2)cc1 | 1.6 | i | . | .
CCN(CC(=O)Nc1cc(Cl)ccc1C)C(=O)c1ccc2c(=O)n3c(nc2c1)CCC3 | . | i | . | .
CCOc1ccc(N2C(=O)C3=C(C(c4ccc(Cl)cc4)=NCCN3)C2c2cccnc2)cc1 (stereo not given) | . | i | . | .
CCOC(=O)Cn1c(=NC(=O)CSC(C)=O)sc2cc(OC)ccc21 | . | i | . | .
COc1ccc(CNCCc2ccc(Cl)cc2)cc1OCc1ccccc1 | -13 | -13* | 14%* | i | KCNQ2 block conf=i;KCNQ1 spec=i;CHO parental ctr=i
CCCCN(C(=O)C(C)Oc1cccc(Cl)c1)c1c(N)n(CCC)c(=O)[nH]c1=O (stereo not given) | 1.9 | i | . | .
CC(C)(C)c1cc(S(=O)(=O)CCc2ccncc2)cc(C(C)(C)C)c1F | 0.01 | i | . | .
O=C(CCC1CCCCC1)NNC(=O)NC12CC3CC(CC(C3)C1)C2 | 9.3* | i | i | i | CHO-K1 ctr=-22;KCNQ1 sel pot=-62;KCNQ2 pot confirm=12*;Kir2-1 sel=-32;KCNQ2 W236L pot=i
CC(CCN1C(Nc2ccccc2)=NC[C@@H]1Cc1ccccc1)c1ccccc1 (stereo not given in full) | . | i | 46%* | 128%*
COc1ccc(NC(=O)C2CCN(S(=O)(=O)c3ccc4c(c3)CC(C)N4C(C)=O)CC2)c(OC)c1 (stereo not given) | 0.39 | i | . | .
Cc1ccc(C(=O)c2no[n+]([O-])c2C(=O)c2ccc(C)cc2)cc1 | -9.7 | -9.7* | 70%* | 62%* | KCNQ2 block conf=-28%*;KCNQ1 spec=i;CHO parental ctr=i;KCNQ2 inh confirm=i;Kir2-1 sel=-62
c1cnc(N2CCN(Cc3c[nH]c4ccccc34)CC2)nc1 | . | i | . | .
Cc1sc2nc(C(C)C)nc(SCC(=O)NCc3ccco3)c2c1C | 4.6 | i | i | 218%*
O=C(CCc1c[nH]c2ccccc12)OCc1cccc([N+](=O)[O-])c1 | . | i | . | .
C=CCn1c(=O)c(C(=O)Nc2ccc(C)cc2)c(O)c2ccccc21 | . | i | . | .
SMILES | KCNQ2 pot | KCNQ2 block | Kir21 confirm | HEK293 Tl flux | others
Cc1ccc(C)c(C(C)NC(=S)NC2CCCCC2)c1 (stereo not given) | 0.26 | i | . | .
O=C(OCc1ccc([N+](=O)[O-])cc1)c1ccc(N2CCCC2)c([N+](=O)[O-])c1 | . | i | . | .
N=c1c2c(-c3ccccc3)c(-c3ccccc3)n(Cc3ccccc3)c2ncn1CCO | -7.5 | -7.5* | 38%* | 63%* | KCNQ2 block conf=i;KCNQ1 spec=i;CHO parental ctr=i
COc1ccc([N+](=O)[O-])cc1NC(=O)C(C)OC(=O)Cn1[nH]c(=O)c2ccccc2c1=O (stereo not given) | 1 | i | . | .
CC(=O)Nc1cccc(-c2cc(C)c3cc4c(cc3n2)OCO4)c1 | 0.02 | i | . | .
COc1ccc(Nc2nc(NCC3CCCO3)c3ccccc3n2)c(OC)c1 (stereo not given) | . | i | 30%* | i
CCOC(=O)N1CCN(C(=O)C2CCC(=O)N(Cc3ccc(Cl)cc3)C2)CC1 (stereo not given) | . | i | . | .
CN(Cc1ccccc1)C(=O)c1nc2ccccn2c1CN1CCC(N2CCOCC2)CC1 | 0.19 | i | . | .
O=C(COC(=O)C1CC(=O)N(Cc2ccccc2)C1)c1ccc(Br)cc1 (stereo not given) | . | i | . | .
COc1ccc(OCc2n(CC(=O)OC3CC(C)CCC3C(C)C)c3ccccc3[n+]2C)cc1 (stereo not given) | -7.4 | -7.4* | 16%* | i | KCNQ2 block conf=-21%*;KCNQ1 spec=i;CHO parental ctr=i;KCNQ2 inh confirm=+
COc1cc(OC)c(OC)cc1CN(C)C(c1ccccc1)c1nnnn1-c1ccccc1C (stereo not given) | . | i | . | .
Oc1c(Cl)cc(Cl)cc1/C=N/c1nccs1 | 9.1* | i | i | i | CHO-K1 ctr=-18;KCNQ1 sel pot=126*;KCNQ2 pot confirm=34*;Kir2-1 sel=-22;KCNQ2 W236L pot=14%*
COCC(=O)NC(c1ccccc1)c1ccccc1 | 8* | i | i | i | CHO-K1 ctr=-19;KCNQ1 sel pot=-33;KCNQ2 pot confirm=-15;Kir2-1 sel=-36
CN(Cc1ccccc1O)CC1CCCN(CCc2ccc(Cl)cc2)C1 (stereo not given) | -9 | -9* | 23%* | i | KCNQ2 block conf=i;KCNQ1 spec=i;CHO parental ctr=i
O=C(c1ccccn1)N1CCCC(N2CCN(c3cccc(C(F)(F)F)c3)CC2)C1 (stereo not given) | 1.6 | i | . | .
OCCNc1nc(Nc2ccc(Br)cc2)nc2ccccc12 | -12 | -12* | 30%* | i | KCNQ2 block conf=-26%*;KCNQ1 spec=i;CHO parental ctr=i;KCNQ2 inh confirm=i
CN1CCN(C(=O)Cn2ncc3c([nH]c4ccccc43)c2=O)CC1 | . | i | . | .
